Hits are enriched below; roughly 11% of the tested compounds scored in any of these assays.
HCV inh: qHTS Assay for Inhibitors of Hepatitis C Virus (HCV); Huh7.5.1 HCVcc-Cre infection, luciferase reporter, 44 h; Potency, µM (highest dose often 41.8 µM), for inactives: top-dose activity change, negative = inhibition, usual class: inhibitors; actives 3.4% (n = 340,000); AID 651820, 2012
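Infectious HCVcc-Cre (~0.5 moi) was added to cells just after compound, with cells seeded 4 h earlier at 1,000 per well. Luciferase activity after 44 h culture reported infection; substrate was incubated 15 min at room temperature before reading.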
Pf growth 48h: Primary qHTS for delayed death inhibitors of the malarial parasite plastid, 48 hour incubation; P. falciparum luciferase growth in erythrocytes, 48 h; Potency, µM (titrated, usually from 28.7 µM), inactives show at the top dose activity change, negative = inhibition, usual class: inhibitors; actives 5.9% (n = 310,000)
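Here the parasites carry a stable luciferase gene and grow inside erythrocytes in Albumax-based RPMI medium with compound for one erythrocytic cycle. Activity is scored as loss of luminescent signal.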
AMA1 RON2 block: qHTS for Inhibitors of AMA1-RON; Towards Development of Antimalarial Drug Lead: Primary Screen; Potency, µM (doses to about 58.2 µM), for inactives: at the top dose activity change, negative = inhibition, usual class: inhibitors; Plasmodium falciparum AMA1 (3D7) - RON2 peptide interaction; AlphaScreen AMA1-biotinylated RON2 peptide binding; actives 0.2% (n = 360,000); AID 720542, 2013;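 further: 0% = vehicle wells and -100% = peptide control; nearly all actives have a fitted effect of over 45% in size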
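AMA1 (3D7) with his tag at 25 nM final met compounds first, then biotinylated RON2 peptide at 25 nM; detection used donor plus acceptor beads, 10 µg/mL apiece, read by AlphaScreen after 30 min at room temperature.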
Pf growth 96h: Primary qHTS for delayed death inhibitors of the malarial parasite plastid, 96 hour incubation. P. falciparum luciferase reporter growth, 96 h. Potency, µM (titrated, usually from 28.7 µM), inactives show at the highest dose activity change, negative = inhibition, usual class: inhibitors. actives 6.9% (n = 320,000)
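Two-generation exposure (96 h) targets delayed-death phenotype. Reporter parasites carrying integrated firefly luciferase, in red cells at 2% hematocrit and 0.05% parasitemia final, kept at 37 C, 5% CO2; luminescence loss indicates inhibition.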
Numbers without * were called inactive. The call rests on the fitted dose curve; in most records, active means well fitted curve in the direction sought with a large enough effect; inconclusive means small, poorly fitted or top-dose-only effect, or another doubt; inactive means no such curve, though single readings can be large; an effect the other way counts as inactive or inconclusive. Unless noted, on the % scale 0 is the no-effect control and ±100 the full control effect; potency means the concentration at half of the fitted maximal effect.

For O=Nc1c(O)n(Cc2ccc(Cl)cc2)c2ccccc12 the results were HCV inh -9%, Pf growth 48h 13µM*, AMA1 RON2 block -18% and Pf growth 96h inconclusive.
`CCCc1ccc(-c2cc(NC(=O)CSc3nnc(N)s3)n(-c3ccccc3)n2)cc1` gave HCV inh inconclusive, Pf growth 48h 23%, AMA1 RON2 block 15% and Pf growth 96h 39%.
For Cc1nn(CCc2nn[nH]n2)c2nc(-c3ccc(C4CCCCC4)cc3)cc(C(F)(F)F)c12 the results were HCV inh inconclusive, Pf growth 48h 5.2µM*, AMA1 RON2 block 43% and Pf growth 96h inconclusive.
Cn1c(CNC(=O)c2cccs2)nnc1SCC(=O)Nc1ccc(Cl)cc1 was read as HCV inh -5%, Pf growth 48h 12µM*, AMA1 RON2 block 9% and Pf growth 96h inconclusive.
For CCC(C)c1ccc(S(=O)(=O)N2CCN(C(=O)c3ccc(Cl)c(S(=O)(=O)N4CCOCC4)c3)CC2)cc1 (centres undefined) the results were HCV inh inconclusive and AMA1 RON2 block -10%.
`CC1=CC(=C(c2ccc(N)cc2)c2ccc(N)cc2)C=CC1=N` gave Pf growth 48h 2.4µM* and Pf growth 96h 1.1µM*.
Screening CC(C)(C)c1cc(C(=O)N/N=C/c2ccc(O)cc2)n(-c2ccccc2)n1 returned HCV inh -2%, Pf growth 48h 9.3µM*, AMA1 RON2 block -2% and Pf growth 96h -8%.
COc1cccc(CC2(CO)CCCN(S(=O)(=O)N(C)C)C2)c1 (centres undefined) was read as HCV inh -9%, Pf growth 48h -7%, AMA1 RON2 block 6% and Pf growth 96h 6.6µM*.
Screening c1ccc(C(c2ccccc2)c2noc(CN3CCN(C4CCCC4)CC3)n2)cc1 returned HCV inh -9%, Pf growth 48h inconclusive, AMA1 RON2 block -4% and Pf growth 96h -16%.
For CC1NS(=O)(=O)c2cc([N+](=O)[O-])ccc21 (centres undefined) the results were AMA1 RON2 block 1%.
For O=C(O)Cc1ccc(C(=O)c2cccs2)s1 the results were HCV inh 15%, Pf growth 48h 18%, AMA1 RON2 block 2% and Pf growth 96h 10µM*.
Screening O=C(CNC(=S)NC(=O)c1cccc([N+](=O)[O-])c1)c1ccccc1 returned HCV inh -10%, Pf growth 48h 32%, AMA1 RON2 block 99% and Pf growth 96h 10µM*.
Screening COc1ccc(C(=O)NCCc2c[nH]c3ccccc23)cc1OC returned HCV inh inconclusive, Pf growth 48h -15%, AMA1 RON2 block 1% and Pf growth 96h inconclusive.
COc1c2ccccc2c(OC)c2ccccc12 was read as HCV inh 0%, Pf growth 48h 3%, AMA1 RON2 block -4% and Pf growth 96h 15µM*.
Screening O=S(=O)(c1ccc(SCc2c(F)cccc2Cl)nc1)N1CCCC1 returned AMA1 RON2 block -7%.
`COc1ccc(-c2cc(=O)c3c(OC)c(OC)c(OC)c(OC)c3o2)cc1` gave HCV inh 10µM* and AMA1 RON2 block 10%.
`CC1CC(C)CN(S(=O)(=O)c2ccc(C(=O)N(C)Cc3ccccc3)cc2)C1` (centres undefined) gave HCV inh inconclusive and AMA1 RON2 block -3%.
For CCOc1ccc(NC(=O)C2(c3ccc(OC)c(OC)c3)CCCC2)cc1 the results were HCV inh -14%, Pf growth 48h inconclusive, AMA1 RON2 block -5% and Pf growth 96h 1.7µM*.
For CCc1c(C(C)=O)oc2ccc3c(C)cc(=O)oc3c12 the results were HCV inh inconclusive, Pf growth 48h inconclusive, AMA1 RON2 block 0% and Pf growth 96h inconclusive.
